Assay outcomes (PubChem BioAssay)
DT40 TDP1 no CPT – qHTS for Inhibitors of human tyrosyl-DNA phosphodiesterase 1 (TDP1): qHTS in cells in absence of CPT; DT40 Tdp1-/- hTDP1 cells, no CPT, ATP luminescence, 48 h; Potency, µM (titrated, usually from 46.2 µM), for the others: top-dose activity change, negative = growth inhibition, most hits filed as inhibitors; 420,000 tested, 15% active; AID 686978, 2013; note: potency is the fitted concentration of half-maximal effect; nearly all actives have a fitted effect of over 55% in size
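Compound effects on proliferation are scored in DT40 Tdp1-/-;hTDP1 cells in the absence of CPT. ATP levels (CellTiter-Glo luminescence) are recorded after a ≥48 hr, 37 °C incubation.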
IL1B secr inh – inhibitors of inflammasome signaling (IL-1 beta secretion); AID 743279; 360,000 tested, 4.7% active; activity change, % at 57.5 µM; THP-1 LPS/ATP IL-1B secretion, AlphaLISA, 16 h; active compounds read low; in the data active = activity change below about -50%; inconclusive = mostly about -30% to -49%
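Secreted IL-1B measured by AlphaLISA bead assay after 16 h compound exposure of THP-1 cells; compounds (final up to 57.5 uM) added 1 h before LPS (250 ng/mL) and ATP (1.25 mM) stimulation; lower signal means less secretion.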
TDP1 cell CPT – DT40-hTDP1 cell growth loss with CPT; 420,000 tested, 12% active; Potency, µM (doses to about 46.2 µM), inactives show at the highest dose activity change, negative = growth inhibition, hits mostly inhibitors; AID 686979; chicken DT40 Tdp1-/-;hTDP1 cells + 20 nM CPT, ATP luminescence, 48 h; note: potency is the fitted concentration of half-maximal effect; nearly all actives have a fitted effect of over 55% in size
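Chicken DT40 Tdp1-/- cells complemented with human TDP1, 400 cells/well, exposed to compounds plus 20 nM camptothecin for at least 48 h at 37 C; viability read as ATP content by CellTiter-Glo luminescence.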
RORgamma inh – inhibitors of mouse ROR gamma transcriptional activity. 310,000 tested, 5.4% active. Drosophila S2 Gal4-RORgamma UAS-luciferase reporter, 20 h. Potency, µM (doses to about 53.6 µM), inactives show at the top dose activity change, negative = inhibition, hits mostly inhibitors. P51450; note: potency is the fitted concentration of half-maximal effect; nearly all actives have a fitted effect of over 60% in size
Target sequence (P51450 whole entry, looked up, the tested form may be a part): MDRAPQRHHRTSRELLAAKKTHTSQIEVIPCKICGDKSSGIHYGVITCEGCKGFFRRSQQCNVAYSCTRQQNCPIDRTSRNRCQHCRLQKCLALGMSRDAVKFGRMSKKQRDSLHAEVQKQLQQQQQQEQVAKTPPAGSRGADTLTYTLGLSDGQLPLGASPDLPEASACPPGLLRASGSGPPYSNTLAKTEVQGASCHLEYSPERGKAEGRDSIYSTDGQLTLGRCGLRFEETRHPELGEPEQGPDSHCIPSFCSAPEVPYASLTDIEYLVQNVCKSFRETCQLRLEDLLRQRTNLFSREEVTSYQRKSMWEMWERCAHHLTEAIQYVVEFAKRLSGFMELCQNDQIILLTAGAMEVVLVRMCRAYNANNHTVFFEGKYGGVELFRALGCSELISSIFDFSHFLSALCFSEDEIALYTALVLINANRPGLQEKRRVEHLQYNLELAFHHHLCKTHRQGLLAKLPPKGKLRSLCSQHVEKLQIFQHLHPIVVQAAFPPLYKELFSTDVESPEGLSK
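Stable Schneider cell line, Gal4 DNA-binding domain fused to ROR gamma, UAS-luciferase. Cmpd 1 hr RT → CuSO4 700 uM final → 20 hr RT → luciferase reagent 10 min → luminescence.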
ELG1 repair inh – blocks ELG1-dependent DNA repair in HEK293T cells. HEK293T ELG1-luciferase reporter, luminescence, 16 h; DNA damage induced by 5-fluorouridine. Potency, µM (top dose mostly 46.1 µM), inactives show at the top dose activity change, negative = inhibition, most hits filed as inhibitors. 330,000 tested, 2.3% active; note: potency is the fitted concentration of half-maximal effect; nearly all actives have a fitted effect of over 55% in size
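DMSO vehicle served as the neutral condition. Each well held 2,000 cells given 5-fluorouridine plus compound; after 16 hr at 37 °C/5% CO2, ONE-Glo was added and luciferase measured 30 min later.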
Gal4-VP16 FLuc – inhibits Gal4-VP16 luciferase reporter, ROR gamma counter-screen. Drosophila S2 Gal4-VP16 UAS-luciferase, luminescence, 20 h. Potency, µM (top dose mostly 53.6 µM), inactives show at the top dose activity, negative = inhibition, usual class: inhibitors. 310,000 tested, 3.5% active. AID 2546;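 note: Gal4-VP16 expression switched on by copper sulfate through the metallothionein promoter; potency is the fitted concentration of half-maximal effect; nearly all actives have a fitted effect of over 50% in size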
* hit, by the source's call; ? = inconclusive; . = not tested or not shown; ! = repeats disagree; [ ] = dose if it differs, or a comment. Sampled rows, rich in hits. Any-hit rate of the full collection: about 21%. Unless noted, calls come from the whole dose curve; as a rule, active = well fitted curve in the direction sought with a large enough effect; inconclusive = small, poorly fitted or top-dose-only effect, or another doubt; inactive = no such curve, though single readings can be large; an effect the other way counts as inactive or inconclusive. % is set by controls: 0 for no effect and ±100 for the full control effect.

SMILES	DT40 TDP1 no CPT	IL1B secr inh	TDP1 cell CPT	RORgamma inh	ELG1 repair inh	Gal4-VP16 FLuc
COc1cc(NC(=O)COc2cc(O)c3c(c2)OC(C)(C)CC3=O)cc(OC)c1	13µM*	-5	16µM*	?	?	-7%
Cc1cccc(C)c1NC(=O)C(=O)NCC1CCCN1S(=O)(=O)c1ccccc1 (centres undefined)	12µM*	20	?	.	-6%	.
Cc1cccc(NC(=O)C2CCN(C(=O)c3ccc(Cl)cc3)CC2)n1	?	20	10%	.	1%	.
O=C(Nc1ccc(Oc2cccc(C(F)(F)F)c2)nc1)c1ccco1	12µM*	-13	-16%	?	10µM*	0%
Cc1cc(C(=O)CN2C(=O)c3ccccc3C2=O)c(C)n1Cc1cccs1	?	4	?	?	?	3%
Cc1ccc2nc(NC(=S)NC(=O)c3ccco3)sc2c1	3.3µM*	12	5.2µM*	0.28µM*	?	3.5µM*
COC(=O)[C@@H]1CCCN1C(=O)[C@@H](C)CO	.	.	.	0%[10 µM]	.	-10%[10 µM]
O=C1c2cccc3cccc(c23)C(=O)N1CCCN(C(=O)c1cccs1)c1cccc(F)c1	16µM*	30	?	-7%	-28%	-3%
N#Cc1ccc(C(=O)Nc2cc(-c3ccccc3)nn2-c2ccccc2)cc1	-28%	-17	?	.	?	.
Cc1ccc(Cl)cc1NC(=O)CCS(=O)(=O)c1cccc2nonc12	?	-2	15µM*	34%	1%	2%
Cc1c(NC(=S)NC(=O)c2ccc(-c3ccc(Cl)cc3)o2)cccc1C(=O)O	5%	26	3%	19%	12%	-17%
OCC1OC(c2ccc(OCc3ccccc3)cc2OCc2ccccc2)C(O)C1O (centres undefined)	9.2µM*	?	10µM*	.	.	.
COc1ccc(/C=N/NC2=NS(=O)(=O)c3ccccc32)cc1	7%	12	6%	?	1%	?
O=C(O)c1ccc(NC(=S)N2CCCCC2)cc1	5%	20	17%	-3%	16%	4%
CCOC(=O)C1CCN(c2c(C(=O)c3ccc(OCC)cc3)cnc3ccc(OC)cc23)CC1	21µM*	.	23µM*	.	.	.
CCOC(=O)c1[nH]c2c(c1Cc1ccccc1OC)C(=O)CC(c1ccc(OCC)cc1)C2 (centres undefined)	9.2µM*	.	8.2µM*	.	.	.
COc1ccccc1Cc1c(-c2ccc(F)cc2)nc2ccc(Cl)cn12	?	26	?	.	.	.
CC(C)C[C@@H](CNCC(=O)[C@H](CC(C)C)NC(=O)c1[nH]cnc1C(=O)N[C@@H](C)CN)NC(=O)c1nc[nH]c1C(=O)N[C@@H](CC(=O)O)C(=O)O	-3%	-55*	-16%	.	.	.
CCCc1[nH]nc2c1C(C1CCCCC1)C(C#N)=C(N)O2 (centres undefined)	?	-95*	?	-3%	-18%	-27%
CC(C)(C)c1ccc(C(=O)Nc2nnc(SCC(=O)NCC3CCCO3)s2)cc1 (centres undefined)	-29%	21	?	?	?	7.1µM*
Cc1ccc(CSc2cn(CC(=O)N3CCCCCC3)c3ccccc23)cc1	21µM*	.	?	.	.	.
CCOc1ccc(C(=O)N2CCN(Cc3cc(=O)n4nc(-c5cccc(OC)c5)sc4n3)CC2)cc1	21µM*	.	?	.	.	.
CCCc1[nH]nc2c1C(c1ccc(OC)cc1OC)C(C#N)=C(N)O2 (centres undefined)	-14%	-15	-4%	12%	-10%	5%
COc1ccc(C(=O)N2CCC3(CCCN(C(=O)Nc4cccc(C#N)c4)C3)CC2)cc1	?	.	-11%	16%	.	0%
CCOCCCN(Cc1ccco1)C(=O)c1cc2c(s1)-c1c(C)cccc1OC2	23µM*	.	?	.	.	.
SMILES	DT40 TDP1 no CPT	IL1B secr inh	TDP1 cell CPT	RORgamma inh	ELG1 repair inh	Gal4-VP16 FLuc
Cc1c(/C=N\NC(=O)c2c[nH]c3ccccc23)cnn1C	-12%	7	-2%	19%	?	-1%
Cc1csc2ncnc(N3CCN(C(=O)Nc4ccc(OC(F)(F)F)cc4)CC3)c12	5.8µM*	-71*	10µM*	-54%	?	?
O=C(Nc1ccc(Cl)cc1)N1CCCN(Cc2ccc(F)cc2)C1	21µM*	?	23µM*	-24%	?	-4%
CCc1cc(-c2n[nH]c(=S)n2CC)cs1	3%	13	7%	?	8%	10µM*
CCN(C(=O)COC(=O)C(c1ccccc1)c1ccccc1)c1c(N)n(Cc2ccccc2)c(=O)[nH]c1=O	?	-5	?	.	.	.
Cc1cnc(C(=O)N2CCc3c([nH]c4ccccc34)C2c2ccc(F)cc2)cn1 (centres undefined)	?	1	-26%	0%	?	-11%
CC(Sc1nnc(-c2ccccc2)c(-c2ccccc2)n1)C(=O)NCC1CCCO1 (centres undefined)	23µM*	-13	?	.	?	.
CC(=C/c1ccc(C(C)C)cc1)/C=N/NC(=O)Cn1nc(C)cc1C	29µM*	-14	?	28%	-19%	?
COc1ccc(N2CCN(C(=O)c3cc4cc5ccc(Cl)cc5nc4o3)CC2)cc1	-8%	.	-5%	.	.	.
Cc1nc2ccccc2n1CC(=O)NN	4%	14	-11%	-17%	?	-9%
CSc1ncc(C(=O)Nc2ccccc2Cl)c(C)n1	-4%	14	9%	?	8%	-6%
Cc1nn(-c2ccccn2)c2c1-c1nc(N3CCOCC3)ncc1CC2	23µM*	-8	18µM*	-3%	?	0%
O=C1CC[C@@H](CN(Cc2ccccn2)Cc2nc(Cc3ccccc3)no2)N1	-23%	12	11%	-1%	0%	5%
O=C(NC1CCCCC1)C(c1ccc(F)cc1)N(Cc1ccco1)C(=O)c1ccccn1 (centres undefined)	-25%	-8	0.82µM*	10%	-7%	9%
CCC(c1nnnn1-c1ccc2c(c1)OCCO2)N1CCN(CCN2CCOCC2)CC1 (centres undefined)	7%	-1	-7%	.	.	.
CCS(=O)(=O)c1ccc(-c2csc(-c3ccc(Cl)cc3)n2)c(Cl)c1Cl	?	19	?	29%	18%	-1%[0.365 µM]
COc1ccnc(Oc2ccccc2)c1C#N	-9%	-7	-10%	4%	24%	-3%
